Measurements as given in PubChem BioAssay (NCI).
This is part of a sample that, as a whole, favours compounds with a hit. Of some 79,000 tested, about 15% had one in any assay. Activity calls are given as the source filed them. Rule as the data show it: active = growth inhibition above about 70%; inactive = the rest. Residues, ends and D or L forms follow the SMILES beside them. *: point of attachment. Fmoc = O=C(OCC1c2ccccc2-c2ccccc21)*; Boc = CC(C)(C)OC(=O)*

Assay: NCI Yeast Anticancer Drug Screen. Data for the mec2-1 strain (AID 157)
Conditions: S. cerevisiae mec2-1 strain, at 50.0 µM, active compounds read high
How it was run: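 Yeast mec2-1 mutant treated with compound. Readout: growth inhibition vs vehicle controls.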

Compound | growth inhibition
CC(C)C(=O)CC(Sc1ccc(N)cc1)c1ccccc1 (configuration not stated) | 36.5% (inactive)
CC(C)OP(=O)(OC(C)C)/C(Cl)=N/Nc1ccc([N+](=O)[O-])cc1 | 81% (active)
O=[N+]([O-])c1cc(Cl)ccc1S(=O)(=O)c1ccc(Cl)cc1[N+](=O)[O-] | 83% (active)
CCCCCCNCCCNc1c2cc(OC)ccc2nc2cccc([N+](=O)[O-])c12 | 96.4% (active)
N#CCC(=O)N/N=C(\c1ccccc1)C(c1ccccc1)C1(O)C(=O)Nc2c(Cl)ccc(Cl)c21 (configuration not stated) | 41% (inactive)
CN(C)CCNCCCNc1c2ccccc2nc2cccc([N+](=O)[O-])c12 | 78.7% (active)
CCC[CH2][Ge]([CH2]CCC)([CH2]CCC)[O]C(=O)C(O)c1ccccc1 (configuration not stated) | 90.5% (active)
COc1ccc(-c2cc(-c3cc(C)cc(Cl)c3O)nc3[nH]c(=S)[nH]c(=S)c23)cc1 | 82.6% (active)
O=[N+]([O-])c1ccc(/C=C\c2ccc3c(c2)OCO3)c([N+](=O)[O-])c1 | 83% (active)
O=C1c2ccccc2N2OC3(N4CCCC4)CCCCC3C12c1ccccc1 (configuration not stated) | 24.9% (inactive)
CC(C)OC(=O)NNc1cc(Cl)ccc1Cl | 36.4% (inactive)
Cc1oc2ccccc2c(=O)c1Cn1nnc2ccccc21 | 14.6% (inactive)
CC1(C)OC(=O)C(=Cc2ccc([N+](=O)[O-])s2)C(=O)O1 | 89.3% (active)
CCN(CC)CCCNc1ccc([N+](=O)[O-])c2nc3ccc(OC)cc3c(NCCCN(CC)CC)c12 | 5.05% (inactive)
COc1cccc(/C=C2\S/C(=N/Nc3nc(-c4ccc([N+](=O)[O-])cc4)cs3)NC2=O)c1O | 94.2% (active)
OC(Cc1cccc2ccccc12)CN1CCC(c2ccccc2)CC1 (configuration not stated) | 45.7% (inactive)
C1=CCN([B-](c2ccccc2)[C+]2CCCCC2)C=C1 | 98.7% (active)
O=[N+]([O-])c1cc[n+]([O-])c(Cl)c1 | 99.7% (active)

Compound | growth inhibition
CCCNC(=O)OCc1c(COC(=O)NCCC)c(-c2ccc(Cl)c(Cl)c2)n2c1CCC2 | 41.1% (inactive)
CC1(C)CC(=O)C(C(=O)Nc2cccs2)=C(O)C1 | 93% (active)
O=C(NO)c1coc2ccccc2c1=O | 86.1% (active)
COc1ccc(C(C)c2cc3c(cc2OCC(C)=O)OCO3)cc1 (configuration not stated) | -15.1% (inactive)
CCS(=O)(=O)Nc1ccc(Nc2c3ccccc3nc3ccccc23)c(OC)c1 | 11.8% (inactive)
O=S(=O)(c1ccccc1)N1CN2CN(C1)CN(S(=O)(=O)c1ccccc1)C2 | -28% (inactive)
CC1=NN(C(=O)c2ccccc2O)C(=O)/C1=C/c1ccco1 | 87.2% (active)
O=C1C=C(Br)C(=O)c2ccccc21 | 99.2% (active)
C[N+](C)([O-])CCCNc1c2ccccc2nc2cccc([N+](=O)[O-])c12 | 88% (active)
Cc1cccc2c(NCCCN(C)C)c3c([N+](=O)[O-])ccc(C)c3nc12 | 96.9% (active)
OC1(c2ccccc2)C2CC=CC2C1(c1ccccc1)c1ccccc1 (configuration not stated) | -14.2% (inactive)
C[n+]1c(-c2ccc(/C=N/NC(=O)c3ccc(C(=O)N/N=C/c4ccc(-c5cn6ccccc6[n+]5C)cc4)cc3)cc2)cn2ccccc21 | 49.4% (inactive)
CCN(CC)CCC(=O)Nc1ccc2sc3ccccc3c(=O)c2n1 | -14.1% (inactive)
O=[N+]([O-])c1ccc2nc(=S)[nH]n2c1 | 24.1% (inactive)
O=C(c1ccccc1)[C@H]1Nc2ccc(Cl)cc2[C@H]2OCCC[C@@H]12 | 12.9% (inactive)
COc1cc([N+](=O)[O-])c2ncccc2c1Br | 9.05% (inactive)
O=S(=O)(c1cccc(C(F)(F)F)c1)N1c2ccccc2-n2cccc2C1c1cccnc1 (configuration not stated) | 94.8% (active)
CC(C)(C)OC(=O)NCCCCC(NC(=O)C(Cc1c[nH]c2ccccc12)NC(=O)OCC1c2ccccc2-c2ccccc21)C(=O)O (configuration not stated) (Fmoc-Trp-Lys(Boc)-OH; configuration not given here) | 42.6% (inactive)

Same assay, conditions: S. cerevisiae mec2-1 strain, at 100.0 µM, active compounds read high

Compound | growth inhibition
CC(C)C(=O)CC(Sc1ccc(N)cc1)c1ccccc1 (configuration not stated) | 40% (inactive)
CC(C)OP(=O)(OC(C)C)/C(Cl)=N/Nc1ccc([N+](=O)[O-])cc1 | 90% (active)
O=[N+]([O-])c1cc(Cl)ccc1S(=O)(=O)c1ccc(Cl)cc1[N+](=O)[O-] | 84% (active)
CCCCCCNCCCNc1c2cc(OC)ccc2nc2cccc([N+](=O)[O-])c12 | 99% (active)
N#CCC(=O)N/N=C(\c1ccccc1)C(c1ccccc1)C1(O)C(=O)Nc2c(Cl)ccc(Cl)c21 (configuration not stated) | 11% (inactive)
CN(C)CCNCCCNc1c2ccccc2nc2cccc([N+](=O)[O-])c12 | 95% (active)
CCC[CH2][Ge]([CH2]CCC)([CH2]CCC)[O]C(=O)C(O)c1ccccc1 (configuration not stated) | 99% (active)
COc1ccc(-c2cc(-c3cc(C)cc(Cl)c3O)nc3[nH]c(=S)[nH]c(=S)c23)cc1 | 57% (inactive)
O=[N+]([O-])c1ccc(/C=C\c2ccc3c(c2)OCO3)c([N+](=O)[O-])c1 | 80% (active)
O=C1c2ccccc2N2OC3(N4CCCC4)CCCCC3C12c1ccccc1 (configuration not stated) | 98% (active)
CC(C)OC(=O)NNc1cc(Cl)ccc1Cl | 77% (active)
Cc1oc2ccccc2c(=O)c1Cn1nnc2ccccc21 | 36% (inactive)
CC1(C)OC(=O)C(=Cc2ccc([N+](=O)[O-])s2)C(=O)O1 | 70% (active)
CCN(CC)CCCNc1ccc([N+](=O)[O-])c2nc3ccc(OC)cc3c(NCCCN(CC)CC)c12 | 1% (inactive)
COc1cccc(/C=C2\S/C(=N/Nc3nc(-c4ccc([N+](=O)[O-])cc4)cs3)NC2=O)c1O | 83% (active)
OC(Cc1cccc2ccccc12)CN1CCC(c2ccccc2)CC1 (configuration not stated) | 97% (active)
C1=CCN([B-](c2ccccc2)[C+]2CCCCC2)C=C1 | 99% (active)
O=[N+]([O-])c1cc[n+]([O-])c(Cl)c1 | 99% (active)

Compound | growth inhibition
CCCNC(=O)OCc1c(COC(=O)NCCC)c(-c2ccc(Cl)c(Cl)c2)n2c1CCC2 | 28% (inactive)
CC1(C)CC(=O)C(C(=O)Nc2cccs2)=C(O)C1 | 98% (active)
O=C(NO)c1coc2ccccc2c1=O | 0% (inactive)
COc1ccc(C(C)c2cc3c(cc2OCC(C)=O)OCO3)cc1 (configuration not stated) | 73% (active)
CCS(=O)(=O)Nc1ccc(Nc2c3ccccc3nc3ccccc23)c(OC)c1 | 89% (active)
O=S(=O)(c1ccccc1)N1CN2CN(C1)CN(S(=O)(=O)c1ccccc1)C2 | -10% (inactive)
CC1=NN(C(=O)c2ccccc2O)C(=O)/C1=C/c1ccco1 | 96% (active)
O=C1C=C(Br)C(=O)c2ccccc21 | 99% (active)
C[N+](C)([O-])CCCNc1c2ccccc2nc2cccc([N+](=O)[O-])c12 | 96% (active)
Cc1cccc2c(NCCCN(C)C)c3c([N+](=O)[O-])ccc(C)c3nc12 | 98% (active)
OC1(c2ccccc2)C2CC=CC2C1(c1ccccc1)c1ccccc1 (configuration not stated) | 49% (inactive)
C[n+]1c(-c2ccc(/C=N/NC(=O)c3ccc(C(=O)N/N=C/c4ccc(-c5cn6ccccc6[n+]5C)cc4)cc3)cc2)cn2ccccc21 | 76% (active)
CCN(CC)CCC(=O)Nc1ccc2sc3ccccc3c(=O)c2n1 | 20% (inactive)
O=[N+]([O-])c1ccc2nc(=S)[nH]n2c1 | 34% (inactive)
O=C(c1ccccc1)[C@H]1Nc2ccc(Cl)cc2[C@H]2OCCC[C@@H]12 | 90% (active)
COc1cc([N+](=O)[O-])c2ncccc2c1Br | 2% (inactive)
O=S(=O)(c1cccc(C(F)(F)F)c1)N1c2ccccc2-n2cccc2C1c1cccnc1 (configuration not stated) | 89% (active)
CC(C)(C)OC(=O)NCCCCC(NC(=O)C(Cc1c[nH]c2ccccc12)NC(=O)OCC1c2ccccc2-c2ccccc21)C(=O)O (configuration not stated) (Fmoc-Trp-Lys(Boc)-OH; configuration not given here) | 52% (inactive)
